# Bioassay records deposited in PubChem BioAssay by National Center for Advancing Translational Sciences (NCATS).
# Compounds with a hit are over-represented: about 7.3% of the library has one in this group of screens.
# FMDV antiviral: foot and mouth disease virus antiviral activity. FMDV antiviral cell-based qHTS. Potency, µM (series often up to 57.9 µM), without a hit: at the highest dose activity change, negative = inhibition, usual class: inhibitors. 410,000 tested, 1.2% active. AID 1159524; calls by dose curve; tested in HEK293T cells; further: read-out not given here; potency means the concentration at half of the fitted maximal effect; nearly all actives have a fitted effect of over 45% in size
# AmpC inh detg: blocks E. coli AmpC beta-lactamase in detergent assay | 370,000 tested, 0.041% active | P00811 | AID 485294 | Potency, µM (top dose mostly 114 µM), for the others: at the top dose activity change, negative = inhibition, actives largely listed as inhibitors | AmpC hydrolysis of nitrocefin, absorbance 480 nm, 0.01% Triton;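 further: potency means the concentration at half of the fitted maximal effect; 0% = no-compound wells and -100% = no-enzyme wells; nearly all actives have a fitted effect of over 25% in size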
# Target sequence (P00811 whole entry, looked up): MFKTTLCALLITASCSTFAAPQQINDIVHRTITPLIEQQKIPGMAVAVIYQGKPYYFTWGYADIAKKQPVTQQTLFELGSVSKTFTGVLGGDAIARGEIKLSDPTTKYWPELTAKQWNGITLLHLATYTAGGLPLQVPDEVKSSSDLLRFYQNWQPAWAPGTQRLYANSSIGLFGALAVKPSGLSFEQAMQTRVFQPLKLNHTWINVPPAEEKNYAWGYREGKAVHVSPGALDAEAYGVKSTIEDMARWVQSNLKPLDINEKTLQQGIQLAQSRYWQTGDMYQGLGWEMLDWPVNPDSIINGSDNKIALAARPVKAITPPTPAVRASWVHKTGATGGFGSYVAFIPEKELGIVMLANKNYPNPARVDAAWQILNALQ
#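 20 mM phosphate pH 7.0 + 0.01% (detergent screen) or 0.0001% Triton X-100; 5.3 nM AmpC reagent; cpd preinc 15 min RT; nitrocefin (800 uM stock) to start; A480 q20 s × 4 min; Activity was normalised to no-enzyme and no-compound control wells.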
# HCMV antiviral: human cytomegalovirus inhibition; HFF cells, HCMV-luciferase reporter, 72 h; hits give low values; activity change, negative = inhibition, % at 57.5 µM; 410,000 tested, 4.5% active; AID 1259415; in the data active means activity change below about -60%; inconclusive means no clear call, values can overlap the other calls; inactive means above about -39%
#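 Compounds were evaluated in HFFs infected with an HCMV luciferase reporter virus (MOI 1 PFU/cell). Luciferase in lysates collected 72 h post infection served as the replication measure.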
# HCV inhibitor: blocks hepatitis C virus | Huh7.5.1 HCVcc-Cre infection, luciferase reporter, 44 h | Potency, µM (titrated, usually from 41.8 µM), without a hit: top-dose activity change, negative = inhibition, usual class: inhibitors | 340,000 tested, 3.4% active | AID 651820; further: potency means the concentration at half of the fitted maximal effect
#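 Cells seeded at 1,000/well and cultured 4 h, then compounds added followed by HCVcc-Cre virus (~0.5 moi). After 44 h further culture, luciferase substrate was added, plates held 15 min at room temperature, and luminescence read for 15 sec.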
# AmpC no deterg: AmpC beta-lactamase inhibition without detergent; 330,000 tested, 0.52% active; P00811; Potency, µM (doses to about 57.1 µM), inactives show at the top dose activity change, negative = inhibition, usual class: inhibitors; AID 485341; AmpC nitrocefin hydrolysis, absorbance 480 nm, 0.0001% Triton;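 further: potency means the concentration at half of the fitted maximal effect; plate controls were no compound for no effect and no enzyme for full effect; nearly all actives have a fitted effect of over 20% in size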
#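 20 mM phosphate pH 7.0 + 0.01% (detergent screen) or 0.0001% Triton X-100; 5.3 nM AmpC reagent; cpd preinc 15 min RT; nitrocefin (800 uM stock) to start; A480 q20 s × 4 min; Activity was normalised to no-enzyme and no-compound control wells.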
# Numbers without * were called inactive; ? = inconclusive; . = not tested or not shown; ! = not active in a repeat; [ ] = remark or other dose. Unless noted, the call rests on the fitted dose curve; in most records, active means well fitted curve in the direction sought with a large enough effect; inconclusive means small, poorly fitted or top-dose-only effect, or another doubt; inactive means no such curve, though single readings can be large; an effect the other way counts as inactive or inconclusive. Unless noted, on the % scale 0 is the no-effect control and ±100 the full control effect.
SMILES,FMDV antiviral,AmpC inh detg,HCMV antiviral,HCV inhibitor,AmpC no deterg
CC(=O)c1cccc(NC(=O)CSc2ncc(C(=O)Nc3ccccc3)c(=O)n2C)c1,?,-9%,-6,?,-2%
CCOc1ccccc1NC(=O)CSc1ccc(-c2sc(C)nc2C)nn1,25µM*,2%,?,?,111%
CCN(CC)S(=O)(=O)c1cc(NC(=O)c2ccc(Br)s2)ccc1C,?,2%,-83*,10µM*,-37%
O=[N+]([O-])c1ccc(C[n+]2cc(-c3ccc(Cl)c(Cl)c3)n3c2CCCCC3)cc1,-13%,1%,-16,4%,73%
COc1cccc(CCNc2ncnc3sc(C(=O)N4CCOCC4)c(C)c23)c1,-8%,.,.,.,.
COCC(=O)Nc1cc(C(=O)N2CCCC2c2nccs2)c2c(c1)nc(-c1ccncc1)n2C (centres undefined),-5%,.,.,.,.
COc1cccc(-c2csc(N3CCN(C(=O)Nc4ccc(F)cc4)CC3)n2)c1,?,3%,?,7.9µM*,-28%
O=c1cc(/C=C/c2cccs2)[nH]c2ccccc12,?,1%,-85*,?,-35%
CC(C)c1nnc(SCC(=O)N2CCc3ccccc32)n1N,-3%,?,6,25%,-27%
O=C(NCC1(N2CCCCC2)CCCCC1)c1ccc(-n2cc(NC(=O)c3cccnc3)cn2)cc1,-10%,.,.,.,.
CCC(Cc1ccccc1)NS(=O)(=O)c1ccc2c(c1)NC(=O)C(C)S2 (centres undefined),-16%,-1%,-86*,?,25%
N/C(=N\OCc1ccccc1)c1nonc1N,55%,-5%,-15,-10%,18%
COc1ccc(-n2ncc3c2CC(C)(C)CC3NC(=O)c2cnc(C)cn2)cc1 (centres undefined),-15%,3%,-64*,-1%,-9%
COCCCNC(=O)CSC1=Nc2ccccc2C2=NC(Cc3c[nH]c4ccccc34)C(=O)N12 (centres undefined),13%,-8%,96,6%,-9%
O=C(COC(=O)c1ccc2c(c1)OCO2)Nc1ccccc1Cl,12%,-13%,-37,4%,-20%
CCOc1cc(CNCc2ccccc2)ccc1OCc1ccc(Cl)cc1,?,3%,-85*,22µM*,24%
CN(C)CCNc1nc2sc3c(c2c(=O)n1CCc1ccccc1)CCCCC3,-23%,-2%,-99*,?,122%
NS(=O)(=O)c1ccc(CCN2C(=O)/C(=C\c3ccc(Cl)cc3)SC2=S)cc1,-13%,?,-101*,?,-27%
Cc1cnc(-n2ncc(C(=O)NCc3ccncc3)c2-c2cccs2)nc1-c1ccc(F)cc1,-4%,.,.,.,.
COc1ccc(NC(=O)Nc2nnc(CC(=O)Nc3ccccc3)s2)cc1,-14%,1%,?,13%,-37%
CN(CCOc1ccc(Cl)cc1)c1ccc(S(=O)(=O)N2CCCCC2)cn1,-24%,-1%,-11,14µM*,-6%
O=C(c1ccc(C(F)(F)F)cc1)C1CCCN(C(=O)CCc2ccncc2)C1 (centres undefined),?,2%,-21,11µM*,124%
CCC1(C2CCN(Cc3ccccc3Cl)CC2)NC(=O)N(CC2COc3ccccc3O2)C1=O (centres undefined),-17%,.,.,.,.
CCOC(=O)c1c(NC(=O)COC(=O)c2cc(OC)c(OC)cc2[N+](=O)[O-])sc(C)c1CC,0%,-2%,31,-9%,-50%
Cc1cccc(OCC(=O)N2CCN(c3nnc(-c4ccccc4)c4ccccc34)CC2)c1,?,3%,-32,?,38%
SMILES,FMDV antiviral,AmpC inh detg,HCMV antiviral,HCV inhibitor,AmpC no deterg
COc1ccc(C)cc1S(=O)(=O)Nc1cccc(-c2ccc(N3CCCCCC3)nn2)c1,8%,-9%,-18,10µM*,-12%
CCN(C(=O)c1ccco1)c1nc(-c2ccc(OC)cc2)cs1,58%,6%,92,22µM*,-15%
O=c1c2ccccc2c(C=Nc2cccc(O)c2)c(O)n1-c1ccc2c(c1)OCO2,-33%,2%,-86*,-23%,-37%
CC1(C(=O)NS(=O)(=O)C2CC2)CCN(C(=O)c2c(F)cccc2F)C1 (centres undefined),-15%,.,-2,.,.
CC(=O)NC(c1ccccc1)c1cc(Cl)c2cccnc2c1O (centres undefined),-16%,-6%,-95*,10µM*,-7%
Cc1ccc(/C=C2\SC(=S)N(CCCC(=O)Nc3ccccn3)C2=O)cc1,?,?,-104*,?,-12%
CCCOc1ccc(N2CC(C(=O)Nc3cccc(Cl)c3Cl)CC2=O)cc1 (centres undefined),-3%,14%,-88*,.,.
O=C(C1CCN(S(=O)(=O)c2ccccc2)CC1)N1CCCCCC1,-13%,-5%,-24,.,11%
C[C@H]1CCCC(=O)CCC/C=C/c2cc(O)cc(O)c2C(=O)O1,?,0%,-99*,8%,-29%
CC(C)(C)NC(=O)COC(=O)c1snc(C(=O)NC2CCCCC2)c1N,?,-1%,?,7.1µM*,37%
CCCSc1ncc(Cl)c(C(=O)N(Cc2ccc(N(C)C)cc2)C2CCS(=O)(=O)C2)n1 (centres undefined),-9%,-8%,?,.,.
CCC(SC1=Nc2ccccc2C2=NC(CC(C)C)C(=O)N12)C(=O)Nc1ccc2c(c1)OCO2 (centres undefined),33%,-8%,20,8.9µM*!,-57%
COc1ccc(N(C(=O)c2ccco2)C(C(=O)NC2CCCC2)c2cccs2)cc1OC (centres undefined),-4%,-6%,-11,-21%,-11%
Cc1ccc(C)c(N2CCN(S(=O)(=O)c3ccc4c(c3)CC(C)N4C(=O)C3CC3)CC2)c1 (centres undefined),-26%,?,?,?,-15%
COc1ccccc1NS(=O)(=O)c1ccc(N2CCOCC2)c(NC(=O)c2ccco2)c1,40%,-10%,-25,11µM*,15%
COc1ccc(NC(=O)c2nnn(Cc3ccccc3C)c2N)c(OC)c1,-4%,17%,-11,.,.
O=c1cc(CO)oc(C(Nc2ccccn2)c2cccc(F)c2)c1O (centres undefined),-5%,?,62,1%,40µM*
Oc1ccccc1-c1nc(N2CCCC2)c2ccccc2n1,4%,?,19,?,-24%
CCOc1ccccc1CNC(=O)c1oc2c(c1C)-c1nn(Cc3cccc(Cl)c3)cc1CC2,-14%,-2%,9,.,.
CCOC(=O)c1sc(NC(=O)CSC(=S)N2CCN(C)CC2)nc1C,-14%,1%,-20,13µM*,37%
C=CCNC(=S)Nc1cccc([N+](=O)[O-])c1,5%,2%,-90*,-4%,13%
CN(c1ccc(C(=O)Nc2cccc(O)c2)cc1)S(=O)(=O)c1ccccc1,-23%,-13%,1,?,-6%
CN(CP(=O)(O)C(O)c1ccccc1)S(C)(=O)=O (centres undefined),-4%,3%,-88*,14%,-16%
CC(C)CC1NC(=O)N(CC(=O)Nc2ccc3c(c2)CCC3)C1=O (centres undefined),-1%,-14%,36,11%,-20%[11.4 µM]
CN(C(=O)c1ccc(NC(=O)Cc2cccc(NC(=O)C3CCN(C(=O)c4ccccc4)CC3)c2)cc1)C1CCCC1,-9%,1%,-3,9%,111%
Cc1nc([N+](=O)[O-])c(Sc2nc3ccccc3[nH]2)n1Cc1ccccc1,?,-5%,88,?,-45%
COC(=O)C(c1ccccc1)(c1cn(C)c2ccccc12)C(Nc1ccccc1)c1ccc(Br)cc1 (centres undefined),.,.,-19,.,.
C=CCOc1ccc(C[C@H](N)C(=O)NC[C@H]2O[C@@H](n3cnc4c(N)ncnc43)[C@H](O)[C@@H]2O)cc1,-15%,.,.,0%,-5%
Cc1ccnc(N/C=C(/NC(=O)c2ccccc2)C(=O)NN)n1,-5%,5%,-82*,10%,-45%
CCOC(=O)CC(NC(=O)c1ccco1)c1ccc(C)cc1 (centres undefined),-5%,-11%,-3,-6%,-13%
